According to PubChem BioAssay (Tox21):
Inconclusive results are not listed. Unmarked numbers belong to inactive results. Active and inactive are the calls of the source. Unless noted, calls follow the shape of the dose curve; as a rule, active = well fitted cell-killing curve with a large enough effect in the repeat runs (not every such curve was filed as active); inconclusive = weak or mixed curves, or effect the other way; inactive = no such curve, though single readings can be large or run the other way.

System: not listed separately
Experiment: qHTS assay to identify small molecule agonists of the farnesoid-X-receptor (FXR) signaling pathway - cell viability counter screen (AID 743218; active = well fitted cell-killing curve with a large enough effect in the repeat runs; also: nearly all actives have a fitted effect of over 45% in size)
Conditions: FXR-bla HEK293T viability, CellTiter-Glo luminescence, 16 h; series mostly up to 62.6 µM; viability change, negative = cytotoxic: at the top concentration
In short: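 Cytotoxicity counter-screen run in parallel, same wells: FXR-UAS-bla HEK 293T cells dosed 16 h at 37 C, viability read by CellTiter-Glo luminescence after 30 min at room temperature.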
% is scaled to controls: 0 for no effect and ±100 for the full control effect; potency is read from the fitted curve at half-maximal effect.

SMILES	viability change, negative = cytotoxic	Potency
CCCCN1CCCC1C(=O)Nc1c(C)cc(C)cc1C (stereo unspecified)	-9.57%	–
CN1C[C@H](C(=O)N[C@]2(C)O[C@@]3(O)[C@@H]4CCCN4C(=O)[C@H](Cc4ccccc4)N3C2=O)C[C@@H]2c3cccc4[nH]cc(c34)C[C@H]21	–	26.6 µM (active)
CC(C)Nc1cccnc1N1CCN(C(=O)c2cc3cc(NS(C)(=O)=O)ccc3[nH]2)CC1	-10.5%	–
CCCCCC#CC(=O)OC	29.8%	–
Cc1cc(=O)c2c(O)c3c(O)cc(=O)c4c3c3c(cc(O)c1c23)C(C)(C)C=4O	–	1.84 µM (active)
CN1C(=O)N(c2ccccc2Br)Cc2cnc(Nc3ccc4c(c3)OCC(CO)O4)nc21 (stereo unspecified)	-49%	–
COc1cc(Nc2c(C#N)cnc3cc(OCCCN4CCN(C)CC4)c(OC)cc23)c(Cl)cc1Cl	–	13.3 µM (active)
Oc1ccc(Cl)c2cccnc12	2.97%	–
CC(C)(c1ccccc1)c1ccccc1	6.07%	–
Cc1ccco1	-3.43%	–
Cc1cccc(O)c1N	-4.58% [at 81.1 µM]	–
Brc1cc2ccccc2c2ccccc12	0% [at 81.1 µM]	–

Target: Bile acid receptor (Homo sapiens) (UniProt Q96RI1)
Experiment: qHTS assay to identify small molecule agonists of the farnesoid-X-receptor (FXR) signaling pathway (AID 743220; active = well fitted activation curve with a large enough effect in the signal ratio in the repeat runs, not every such curve was filed as active; the % refers to the signal ratio)
Conditions: HEK293T FXR-UAS-bla, beta-lactamase FRET ratio, 16 h; series mostly up to 62.6 µM; activation: at the top concentration
In short: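 Beta-lactamase reporter under UAS control in GeneBLAzer FXR HEK 293T cells (5000/well) measured with LiveBLAzer FRET substrate after 2 h at room temperature. Compound exposure lasted 16 h at 37C.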

Bile acid receptor (Homo sapiens), sequence (Q96RI1 whole entry, looked up): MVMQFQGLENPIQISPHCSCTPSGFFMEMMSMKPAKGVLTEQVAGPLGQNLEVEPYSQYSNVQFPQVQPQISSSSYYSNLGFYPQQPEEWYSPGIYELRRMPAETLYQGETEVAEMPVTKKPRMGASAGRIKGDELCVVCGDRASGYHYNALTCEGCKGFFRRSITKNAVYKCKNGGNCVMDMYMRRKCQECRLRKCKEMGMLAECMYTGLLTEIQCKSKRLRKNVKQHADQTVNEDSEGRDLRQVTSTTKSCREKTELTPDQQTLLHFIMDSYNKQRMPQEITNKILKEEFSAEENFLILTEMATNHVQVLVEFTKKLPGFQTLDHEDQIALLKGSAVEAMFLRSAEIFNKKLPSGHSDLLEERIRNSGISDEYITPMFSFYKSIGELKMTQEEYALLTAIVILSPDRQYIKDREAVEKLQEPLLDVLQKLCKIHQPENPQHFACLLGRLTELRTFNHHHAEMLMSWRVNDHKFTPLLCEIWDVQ

SMILES	activation	Potency
CC(C)COCC(CN(Cc1ccccc1)c1ccccc1)N1CCCC1 (stereo unspecified)	0.271%	–
COC(=O)c1nc(Cl)c(Cl)nc1N	–	29.8 µM (active)
C[C@@H](O)[C@H]1C(=O)N2C(C(=O)O)=C([C@H]3CCCO3)S[C@H]12	1.41%	–
Clc1ccc(Nc2nnc(Cc3ccncc3)c3ccccc23)cc1	-0.702%	–
CC(C)c1nc(CN(C)C(=O)N[C@H](C(=O)N[C@@H](Cc2ccccc2)C[C@H](O)[C@H](Cc2ccccc2)NC(=O)OCc2cncs2)C(C)C)cs1	-3.63%	–
Oc1ccc(Cl)c2cccnc12	4.56%	–
Cc1cccc(O)c1N	0.44% [at 81.1 µM]	–

System: not listed separately
Experiment: qHTS assay to identify small molecule antagonists of the farnesoid-X-receptor (FXR) signaling pathway - cell viability counter screen (AID 743221); also: nearly all actives have a fitted effect of over 50% in size
Conditions: FXR-bla HEK293T viability, CellTiter-Glo luminescence, 16 h; series mostly up to 62.6 µM; activity change, negative = cytotoxicity: at the top concentration
In short: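 HEK 293T FXR-bla cells, 5 h pre-incubation; compound + CDCA 50 uM final, 16 h, 37 C; beta-lactamase FRET read first, then CellTiter-Glo luminescence, 30 min RT.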

SMILES	activity change, negative = cytotoxicity	Potency
CC1(CN2CCC(n3c(=O)[nH]c4ccccc43)CC2)OCc2ccccc2-n2cccc21 (stereo unspecified)	-13.3%	–
C[C@@H]1CN(CCCn2c3ccccc3c3ccccc32)C[C@H](C)N1	–	29.8 µM (active)
CCOc1cccc(-n2cc(C(=O)N3CCN(c4cc(C(=O)O)c5ccccc5c4)CC3)nc2-c2ccc(C)cc2)c1	-14.1%	–
C1C[C@@H]2[C@H]3CC[C@H](C3)[C@@H]2C1	-0.841%	–
C[C@@H](O)[C@H]1C(=O)N2C(C(=O)O)=C([C@H]3CCCO3)S[C@H]12	-5.34%	–
O=C1NCCN1CCO	11.2% [at 81.1 µM]	–
Oc1cccc(O)c1O	13.4%	–
O=C1c2ccccc2C(=O)C1(O)O	4.23% [at 81.1 µM]	–
O=C(O)CCC(=O)C(=O)O	-2.68%	–
CC(C)=CCC1C(=O)N(c2ccccc2)N(c2ccccc2)C1=O	-0.0775%	–
CC(C)C=O	-2.48% [at 81.1 µM]	–
CCCCCCCCCCC(=O)O	-4.41% [at 81.1 µM]	–
O=c1cc(-c2ccccc2)oc2cc(O)cc(O)c12	3.23%	–
CC(=O)OCCN(CCOC(C)=O)c1ccc(N=Nc2ccc([N+](=O)[O-])cc2C#N)cc1	3.96%	–
N#[N+]c1ccc2c(S(=O)(=O)[O-])cccc2c1O	-2.14%	–
Cc1[nH]cnc1CN1CCc2c(c3ccccc3n2C)C1=O	-3.5%	–
CC1(C)S[C@@H]2[C@H](NC(=O)C(c3ccccc3)S(=O)(=O)O)C(=O)N2[C@H]1C(=O)O (stereo partly specified)	-1.22%	–
O=C1c2ccccc2C(=O)C1c1ccc(Br)cc1	-13.4%	–
CCCCN1CCCC1C(=O)Nc1c(C)cc(C)cc1C (stereo unspecified)	-15.6%	–
CC(C)Nc1cccnc1N1CCN(C(=O)c2cc3cc(NS(C)(=O)=O)ccc3[nH]2)CC1	-6.31%	–
CCCCCC#CC(=O)OC	6.11%	–
Cc1cc(=O)c2c(O)c3c(O)cc(=O)c4c3c3c(cc(O)c1c23)C(C)(C)C=4O	–	1.84 µM (active)
O=C(/C=C/c1ccccc1)OCCc1ccccc1	8.34%	–
COc1cc(Nc2c(C#N)cnc3cc(OCCCN4CCN(C)CC4)c(OC)cc23)c(Cl)cc1Cl	–	26.6 µM (active)
Oc1ccc(Cl)c2cccnc12	-16.1%	–
CC(C)(c1ccccc1)c1ccccc1	9.39%	–
Cc1ccco1	-0.77%	–
Cc1cccc(O)c1N	-3.39% [at 81.1 µM]	–
Brc1cc2ccccc2c2ccccc12	-0.573% [at 81.1 µM]	–

Target: Vitamin D3 receptor (Homo sapiens) (UniProt P11473)
Experiment: qHTS assay to identify small molecule agonists of the vitamin D receptor (VDR) signaling pathway (AID 743222; calls by dose curve)
Conditions: HEK293T VDR-UAS-bla, beta-lactamase FRET ratio, 16 h; series mostly up to 63.5 µM; activation: at the top concentration
In short: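 Quantitative HTS agonist-mode screen: compounds in DMSO were pin-transferred onto VDR-bla cells and incubated 16 h at 37C, 5% CO2. Reporter activity was detected with LiveBLAzer B/G FRET substrate after 2 h at room temperature.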

Vitamin D3 receptor (Homo sapiens), sequence (P11473 whole entry, looked up): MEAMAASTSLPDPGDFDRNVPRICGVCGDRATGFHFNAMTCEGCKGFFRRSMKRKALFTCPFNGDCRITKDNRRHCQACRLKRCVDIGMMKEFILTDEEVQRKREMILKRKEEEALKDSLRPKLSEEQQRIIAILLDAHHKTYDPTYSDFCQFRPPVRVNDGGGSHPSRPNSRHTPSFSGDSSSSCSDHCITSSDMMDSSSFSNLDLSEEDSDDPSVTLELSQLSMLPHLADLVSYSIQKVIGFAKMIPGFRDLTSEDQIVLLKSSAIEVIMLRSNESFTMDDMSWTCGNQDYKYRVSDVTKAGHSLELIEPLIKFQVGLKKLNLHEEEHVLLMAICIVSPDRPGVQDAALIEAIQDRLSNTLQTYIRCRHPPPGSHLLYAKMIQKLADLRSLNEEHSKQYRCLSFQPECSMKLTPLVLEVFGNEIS

SMILES	Potency	activation
COC(=O)c1nc(Cl)c(Cl)nc1N	11.9 µM (active)	–
CCOC(=O)c1ccccc1C(=C1C=C(Br)C(=O)C(Br)=C1)c1cc(Br)c(O)c(Br)c1	–	-7.98%
C1C[C@@H]2[C@H]3CC[C@H](C3)[C@@H]2C1	–	5.23%
C=CC(=O)OCC1CC2CC1C1CCC(COC(=O)C=C)C21 (stereo unspecified)	–	1.63%
O=C1NCCN1CCO	–	1.23% [at 81.1 µM]
Clc1ccc(Nc2nnc(Cc3ccncc3)c3ccccc23)cc1	–	-18.4%
Oc1cccc(O)c1O	–	0.91%
O=C1c2ccccc2C(=O)C1(O)O	–	-6.72% [at 81.1 µM]
O=C(O)CCC(=O)C(=O)O	–	-0.201%
CC(C)=CCC1C(=O)N(c2ccccc2)N(c2ccccc2)C1=O	–	-8.69%
CC(C)C=O	–	3.91% [at 81.1 µM]
CC(=O)OCCN(CCOC(C)=O)c1ccc(N=Nc2ccc([N+](=O)[O-])cc2C#N)cc1	–	-11%
N#[N+]c1ccc2c(S(=O)(=O)[O-])cccc2c1O	–	2.86%
Cc1[nH]cnc1CN1CCc2c(c3ccccc3n2C)C1=O	–	-0.259%
CC1(C)S[C@@H]2[C@H](NC(=O)C(c3ccccc3)S(=O)(=O)O)C(=O)N2[C@H]1C(=O)O (stereo partly specified)	–	8.32%
O=C1c2ccccc2C(=O)C1c1ccc(Br)cc1	–	-21.1%
CCCCN1CCCC1C(=O)Nc1c(C)cc(C)cc1C (stereo unspecified)	–	0.374%
CC(C)Nc1cccnc1N1CCN(C(=O)c2cc3cc(NS(C)(=O)=O)ccc3[nH]2)CC1	–	-9.13%
CCCCCC#CC(=O)OC	–	1.64%
CN1C(=O)N(c2ccccc2Br)Cc2cnc(Nc3ccc4c(c3)OCC(CO)O4)nc21 (stereo unspecified)	–	-13.3%
COc1cc(Nc2c(C#N)cnc3cc(OCCCN4CCN(C)CC4)c(OC)cc23)c(Cl)cc1Cl	–	-9.62%
CC(C)(c1ccccc1)c1ccccc1	–	0.919%
Cc1ccco1	–	4.44%
